From PubChem BioAssay (Tox21)
Results filed as inconclusive are left out. Entries that show only a call come without a potency. Some compounds were tested as several samples or in several runs, with calls that do not always agree. Activity calls are given as the source filed them. Unless noted, calls come from the whole dose curve.

Tests used:
[1] = biological target: Peroxisome proliferator-activated receptor delta (Homo sapiens) (UniProt Q03181); assay: qHTS assay to identify small molecule agonists of the peroxisome proliferator-activated receptor delta (PPARd) signaling pathway (AID 743212)
Peroxisome proliferator-activated receptor delta (Homo sapiens), sequence (Q03181 whole entry, looked up): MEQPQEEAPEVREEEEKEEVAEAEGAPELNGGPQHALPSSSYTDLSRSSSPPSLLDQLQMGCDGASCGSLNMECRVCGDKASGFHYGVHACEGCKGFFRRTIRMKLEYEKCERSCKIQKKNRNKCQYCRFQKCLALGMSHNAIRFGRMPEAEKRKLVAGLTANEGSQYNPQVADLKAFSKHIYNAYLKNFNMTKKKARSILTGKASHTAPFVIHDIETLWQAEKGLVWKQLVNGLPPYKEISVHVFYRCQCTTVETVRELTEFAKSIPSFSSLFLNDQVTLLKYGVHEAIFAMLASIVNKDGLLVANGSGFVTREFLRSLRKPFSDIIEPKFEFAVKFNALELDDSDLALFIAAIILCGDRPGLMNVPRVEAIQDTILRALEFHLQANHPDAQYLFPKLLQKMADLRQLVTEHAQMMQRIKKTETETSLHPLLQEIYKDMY
Method in brief: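 GeneBLAzer PPARd UAS-bla HEK293H cells (beta-lactamase reporter under UAS control), plated and rested 5 h at 37 C, then exposed to compounds in DMSO at 37 C; LiveBLAzer B/G FRET substrate added, 2 h room temperature, fluorescence read.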

[2] = qHTS assay to identify small molecule antagonists of the peroxisome proliferator-activated receptor delta (PPARd) signaling pathway - cell viability counter screen (AID 743213; active = well fitted curve in the direction sought with a large enough effect in the repeat runs; an effect the other way counts as inactive or inconclusive; note: nearly all actives have a fitted effect of over 50% in size)
Method in brief: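 PPARd-bla HEK293H cells were treated with compounds plus agonist L165041 (300 nM final) for 17 h at 37 C. Viability was then read in the same wells by CellTiter-Glo luminescence after 30 min at room temperature.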

[3] = biological target: Peroxisome proliferator-activated receptor delta (Homo sapiens) (UniProt Q03181); assay: qHTS assay to identify small molecule antagonists of the peroxisome proliferator-activated receptor delta (PPARd) signaling pathway (AID 743215; active = well fitted inhibition curve with a large enough effect in the signal ratio in the repeat runs, not every such curve was filed as active; the % refers to the signal ratio;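 note: cells stimulated with agonist L165041 at 300 nM final during compound exposure; series mostly up to about 62 µM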)
Method in brief: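 Read-out is beta-lactamase FRET fluorescence, measured 2 h after substrate addition at room temperature. Beforehand, UAS-bla HEK293H cells carrying the PPARd reporter were exposed to compounds with L165041 at 300 nM final for 17 h at 37 C.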

[4] = qHTS assay to identify small molecule agonists of the farnesoid-X-receptor (FXR) signaling pathway - cell viability counter screen (AID 743218; active = well fitted curve in the direction sought with a large enough effect in the repeat runs; an effect the other way counts as inactive or inconclusive; note: nearly all actives have a fitted effect of over 45% in size)
Method in brief: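 HEK 293T FXR-bla cells; 5 h pre-incubation, 16 h compound exposure at 37 C; LiveBLAzer substrate 2 h RT, then CellTiter-Glo 30 min RT, luminescence.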

[5] = qHTS assay to identify small molecule antagonists of the farnesoid-X-receptor (FXR) signaling pathway - cell viability counter screen (AID 743221; active = well fitted cell-killing curve with a large enough effect in the repeat runs, not every such curve was filed as active; note: nearly all actives have a fitted effect of over 50% in size)
Method in brief: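 FXR-UAS-bla HEK 293T cells were treated with test compounds plus chenodeoxycholic acid (50 uM final) for 16 h at 37 C. Cell viability in the same wells was then read as CellTiter-Glo luminescence after 30 min at room temperature.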

[6] = biological target: Vitamin D3 receptor (Homo sapiens) (UniProt P11473); assay: qHTS assay to identify small molecule agonists of the vitamin D receptor (VDR) signaling pathway (AID 743222)
Vitamin D3 receptor (Homo sapiens), sequence (P11473 whole entry, looked up): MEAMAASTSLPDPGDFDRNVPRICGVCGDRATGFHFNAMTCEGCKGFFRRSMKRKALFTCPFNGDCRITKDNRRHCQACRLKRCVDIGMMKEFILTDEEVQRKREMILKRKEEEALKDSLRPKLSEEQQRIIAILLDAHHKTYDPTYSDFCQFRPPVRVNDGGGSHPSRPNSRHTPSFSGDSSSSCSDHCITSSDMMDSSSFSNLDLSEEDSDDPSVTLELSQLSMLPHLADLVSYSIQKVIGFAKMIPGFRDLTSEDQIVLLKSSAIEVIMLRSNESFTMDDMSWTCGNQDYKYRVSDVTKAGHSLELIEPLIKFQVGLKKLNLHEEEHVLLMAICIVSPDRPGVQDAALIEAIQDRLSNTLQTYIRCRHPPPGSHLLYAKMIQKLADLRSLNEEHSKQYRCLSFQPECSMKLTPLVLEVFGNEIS
Method in brief: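 VDR-bla cells, 2,000/well; 4 h preincubation 37C; cpd (DMSO) 16 h; LiveBLAzer B/G substrate 2 h RT; fluorescence intensity read.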

[7] = biological target: Vitamin D3 receptor (Homo sapiens) (UniProt P11473); assay: qHTS assay to identify small molecule antagonists of the vitamin D receptor (VDR) signaling pathway (AID 743223; active = well fitted inhibition curve with a large enough effect in the signal ratio in the repeat runs, not every such curve was filed as active; the % refers to the signal ratio)
Method in brief: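 VDR-bla cells were plated, incubated 4 h at 37C, then given compound and 1alpha,25-dihydroxyvitamin D3 (3 nM final). After 16 h at 37C, LiveBLAzer B/G FRET substrate was added for 2 h at room temperature and fluorescence read.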

[8] = qHTS assay to identify small molecule agonists of the vitamin D receptor (VDR) signaling pathway - cell viability counter screen (AID 743224; active = well fitted curve in the direction sought with a large enough effect in the repeat runs; an effect the other way counts as inactive or inconclusive; note: nearly all actives have a fitted effect of over 50% in size; note: potency is the fitted concentration of half-maximal effect)
Method in brief: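 Luminescence from CellTiter-Glo, read after 30 min at room temperature, reports viability of VDR-bla cells treated with compounds for 16 h at 37C in the wells used for the beta-lactamase FRET read.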

[9] = qHTS assay to identify small molecule antagonists of the vitamin D receptor (VDR) signaling pathway - cell viability counter screen (AID 743225; active = well fitted curve in the direction sought with a large enough effect in the repeat runs; an effect the other way counts as inactive or inconclusive; note: nearly all actives have a fitted effect of over 50% in size)
Method in brief: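 VDR-bla HEK 293T cells, 4 h pre-incubation at 37C, then compound plus 1-alpha,25-dihydroxyvitamin D3 (3 nM final) for 16 h. After the beta-lactamase FRET read, CellTiter-Glo was added to the same wells; luminescence after 30 min at room temperature.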

[10] = qHTS assay to identify small molecule agonists of the NFkB signaling pathway (AID 1159509; active = well fitted curve in the direction sought with a large enough effect in the signal ratio in the repeat runs, not every such curve was filed as active; the % refers to the signal ratio; note: series mostly up to about 61 µM)
Method in brief: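 After overnight attachment, reporter cells received test compounds, DMSO or positive controls and were incubated 5 hr at 37 C. FRET substrate was then added for 1.5 hr at room temperature before dual-emission fluorescence reading.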

[11] = qHTS assay to identify small molecule agonists of the NFkB signaling pathway - cell viability counter screen (AID 1159515); note: series mostly up to about 61 µM; nearly all actives have a fitted effect of over 55% in size
Method in brief: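 Luminescence from CellTiter-Glo (30 min, room temperature) gives viability, measured in the same wells as the beta-lactamase reporter read. Cells were NFkB-bla ME-180, 2,000 per well, treated 5 hr with compounds.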

[12] = qHTS assay to identify small molecule agonists of the endoplasmic reticulum stress response signaling pathway (AID 1159516; active = well fitted activation curve with a large enough effect in the signal ratio in the repeat runs, not every such curve was filed as active; the % refers to the signal ratio)
Method in brief: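 Read-out is beta-lactamase cleavage of a FRET substrate (405 nm excitation; 460 and 530 nm emissions) in ESRE-bla HeLa cells after a 5 hr compound exposure at 37 C. Substrate incubation ran 2 hr at room temperature.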

[13] = qHTS assay to identify small molecule agonists of the endoplasmic reticulum stress response signaling pathway - cell viability counter screen (AID 1159517); note: nearly all actives have a fitted effect of over 50% in size; note: potency is the fitted concentration of half-maximal effect
Method in brief: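 Luminescence readout: CellTiter-Glo, 30 min RT, same wells as the ESRE-bla reporter read. HeLa ESRE-bla, 1,500 cells/well, o/n 37 C; cpd 5 hr 37 C/5% CO2.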

[14] = qHTS assay to identify small molecule antagonists of the retinoid-related orphan receptor gamma (ROR-gamma) signaling pathway - cell viability counter screen (AID 1159520; active = well fitted curve in the direction sought with a large enough effect in the repeat runs; an effect the other way counts as inactive or inconclusive; note: nearly all actives have a fitted effect of over 50% in size)
Method in brief: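 Tet-on ROR gamma CHO cells (1,000/well) were plated 4 hr, given compounds in DMSO for 2 hr at 37 C, then induced with 1 uM final doxycycline for 16 hr. Viability was read as ATP by CellTiter-Glo luminescence after 30 min.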

[15] = biological target: Nuclear receptor ROR-gamma (Homo sapiens) (UniProt P51449); assay: qHTS assay to identify small molecule antagonists of the retinoid-related orphan receptor gamma (ROR-gamma) signaling pathway (AID 1159521; active = well fitted curve in the direction sought with a large enough effect in the repeat runs; an effect the other way counts as inactive or inconclusive; note: nearly all actives have a fitted effect of over 50% in size; note: potency is the fitted concentration of half-maximal effect)
Method in brief: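 Tet-on RORγ CHO cells carrying a ROR response element–luciferase reporter were pretreated with compounds for 2 h, then induced with 1 uM (final) doxycycline hyclate for 16 h at 37 C. Antagonism was read as decreased ONE-Glo luminescence.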

[16] = qHTS assay to identify small molecule agonists of the AP-1 signaling pathway - cell viability counter screen (AID 1159525); note: nearly all actives have a fitted effect of over 55% in size
Method in brief: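 ME-180 AP-1-bla, 2500 cells/well, Opti-MEM + 0.5% dialyzed FBS; overnight 37 °C; cpd 15-pt titration, 5 h 37 °C; CellTiter-Glo 30 min RT; luminescence read; normalised to TOAB and DMSO controls.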

[17] = qHTS assay to identify small molecule agonists of the AP-1 signaling pathway (AID 1159526)
[18] = biological target: Retinoic acid receptor RXR-alpha (Homo sapiens) (UniProt P19793); assay: qHTS assay to identify small molecule agonists of the RXR signaling pathway (AID 1159527); note: nearly all actives have a fitted effect of over 35% in size; note: potency is the fitted concentration of half-maximal effect
Retinoic acid receptor RXR-alpha (Homo sapiens), sequence (P19793 whole entry, looked up): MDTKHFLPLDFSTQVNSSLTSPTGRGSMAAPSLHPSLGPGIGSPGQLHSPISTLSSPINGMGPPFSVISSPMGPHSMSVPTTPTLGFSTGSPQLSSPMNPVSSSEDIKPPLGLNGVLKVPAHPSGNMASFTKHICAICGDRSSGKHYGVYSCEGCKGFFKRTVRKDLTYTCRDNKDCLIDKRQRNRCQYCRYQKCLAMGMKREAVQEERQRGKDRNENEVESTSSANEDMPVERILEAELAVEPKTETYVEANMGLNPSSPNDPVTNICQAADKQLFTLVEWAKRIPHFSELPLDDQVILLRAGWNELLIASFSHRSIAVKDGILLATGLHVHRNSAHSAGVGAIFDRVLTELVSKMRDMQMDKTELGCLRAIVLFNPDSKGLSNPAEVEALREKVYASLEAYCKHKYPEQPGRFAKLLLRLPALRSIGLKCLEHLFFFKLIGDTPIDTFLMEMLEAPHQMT
Method in brief: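 GeneBLAzer RXR-alpha-UAS-bla HEK 293T cells in medium with 2% charcoal-stripped FBS, pre-incubated 5 hr at 37 C, then exposed to compounds 16 hr. Beta-lactamase reporter read by FRET substrate, 2 hr room temperature, 460/530 nm emission.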

[19] = biological target: Bile acid receptor (Homo sapiens) (UniProt Q96RI1); assay: qHTS assay to identify small molecule agonists of the farnesoid-X-receptor (FXR) signaling pathway (AID 743220; active = well fitted activation curve with a large enough effect in the signal ratio in the repeat runs, not every such curve was filed as active; the % refers to the signal ratio)
Bile acid receptor (Homo sapiens), sequence (Q96RI1 whole entry, looked up): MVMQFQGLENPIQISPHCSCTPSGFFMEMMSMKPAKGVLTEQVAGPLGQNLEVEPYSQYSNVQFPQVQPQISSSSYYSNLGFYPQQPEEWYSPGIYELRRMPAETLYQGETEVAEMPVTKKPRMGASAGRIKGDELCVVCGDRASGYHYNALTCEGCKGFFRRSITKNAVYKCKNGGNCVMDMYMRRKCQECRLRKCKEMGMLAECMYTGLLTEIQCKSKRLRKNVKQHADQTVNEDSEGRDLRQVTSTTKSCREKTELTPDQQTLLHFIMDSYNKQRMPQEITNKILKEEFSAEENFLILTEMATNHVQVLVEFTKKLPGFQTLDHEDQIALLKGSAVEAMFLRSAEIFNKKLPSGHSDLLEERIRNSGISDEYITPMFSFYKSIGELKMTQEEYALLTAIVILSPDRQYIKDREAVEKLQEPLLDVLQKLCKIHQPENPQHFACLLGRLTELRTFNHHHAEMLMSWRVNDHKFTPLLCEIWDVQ
Method in brief: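 Beta-lactamase reporter under UAS control in GeneBLAzer FXR HEK 293T cells (5000/well) measured with LiveBLAzer FRET substrate after 2 h at room temperature. Compound exposure lasted 16 h at 37C.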

[20] = biological target: Bile acid receptor (Homo sapiens) (UniProt Q96RI1); assay: qHTS assay to identify small molecule antagonists of the farnesoid-X-receptor (FXR) signaling pathway (AID 743217; active = well fitted inhibition curve with a large enough effect in the signal ratio in the repeat runs, not every such curve was filed as active; the % refers to the signal ratio)
Method in brief: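 HEK 293T FXR-UAS-bla, 5000 cells/well; compound + CDCA 50 uM final; 16 h, 37 °C; B/G FRET substrate 2 h RT; fluorescence.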

SMILES	outcome [1]	Potency [2]	Potency [3]	Potency [4]	Potency [5]	outcome [6]	outcome [7]	Potency [8]	Potency [9]	outcome [10]	outcome [11]	outcome [12]	Potency [13]	Potency [14]	Potency [15]	Potency [16]	outcome [17]	Potency [18]	outcome [19]	outcome [20]
[O-][Br+2]([O-])O	inactive	inactive	inactive	inactive	inactive	inactive	inactive	inactive	inactive	inactive	inactive	inactive	inactive	inactive	inactive	inactive	inactive	inactive	–	–
CON(C)C(=O)Nc1ccc(Br)cc1	inactive	inactive	inactive	inactive	inactive	inactive	–	inactive	inactive	inactive	inactive	inactive	inactive	inactive	inactive	inactive	inactive	inactive	inactive	–
O=C(CCl)NCO	inactive	inactive	inactive	inactive	inactive	inactive	–	inactive	–	inactive	inactive	inactive	inactive	inactive	inactive	inactive	inactive	inactive	–	–
C=CCCC#N	inactive	inactive	–	inactive	inactive	–	–	inactive	inactive	inactive	inactive	inactive	inactive	inactive	inactive	inactive	inactive	inactive	inactive	–
CCOP(=S)(OCC)Oc1ccc(Cl)cc1Cl	inactive	inactive	inactive	inactive	inactive	inactive	inactive	inactive	–	inactive	inactive	inactive	inactive	inactive	inactive	inactive	inactive	inactive	–	–
CCOC(=O)Nc1cccc(OC(=O)Nc2ccccc2)c1	inactive	inactive	inactive	inactive	inactive	–	inactive	inactive	inactive	inactive	inactive	inactive	inactive	inactive	inactive	inactive	inactive	inactive	–	–
C[C@H](CN1CCOCC1)C(C(=O)N1CCCC1)(c1ccccc1)c1ccccc1	inactive	inactive	inactive	inactive	inactive	inactive	–	inactive	inactive	inactive	inactive	inactive	inactive	inactive	inactive	inactive	inactive	inactive	inactive	–
O=C/C=C/c1ccco1	inactive	–	inactive	inactive	inactive	–	–	inactive	inactive	inactive	inactive	inactive	inactive	inactive	inactive	inactive	inactive	inactive	–	–
c1cncc([C@@H]2CCCCN2)c1	inactive	–	inactive	inactive	inactive	inactive	inactive	inactive	–	inactive	inactive	inactive	inactive	inactive	inactive	inactive	inactive	inactive	–	–
CCOc1cc(OP(=S)(OC)OC)nc(CC)n1	inactive	–	inactive	inactive	inactive	inactive	–	inactive	inactive	inactive	inactive	inactive	inactive	inactive	inactive	inactive	inactive	inactive	–	–
CC(Cl)(Cl)Cl	inactive	–	inactive	inactive	inactive	inactive	inactive	inactive	inactive	inactive	inactive	inactive	inactive	inactive	inactive	inactive	inactive	inactive	–	–
CC(C)[C@]12CC(=O)[C@H](C)[C@H]1C2	inactive	–	inactive	inactive	inactive	inactive	inactive	inactive	inactive	inactive	inactive	inactive	inactive	inactive	inactive	inactive	inactive	inactive	inactive	inactive
Cc1ccc(Cl)c(O)c1	inactive	–	inactive	inactive	inactive	inactive	–	inactive	inactive	inactive	inactive	inactive	inactive	inactive	inactive	inactive	inactive	inactive	inactive	inactive
CNC(=O)NC(O)C(Cl)(Cl)Cl (centres undefined)	inactive	–	inactive	inactive	inactive	inactive	inactive	inactive	–	inactive	inactive	inactive	inactive	inactive	inactive	inactive	inactive	inactive	–	–
C#CCOC(=O)/C=C(C)/C=C/CC(C)CCCC(C)C (centres undefined)	inactive	–	inactive	inactive	inactive	inactive	inactive	–	–	inactive	inactive	inactive	inactive	inactive	inactive	inactive	inactive	49 µM (active)	inactive	inactive
CC(=NC#N)N(C)Cc1ccc(Cl)nc1	inactive	inactive	–	inactive	inactive	inactive	inactive	inactive	inactive	inactive	inactive	inactive	inactive	inactive	inactive	inactive	inactive	inactive	–	–
COc1ccc(C=O)cc1O	inactive	–	inactive	inactive	inactive	–	–	inactive	inactive	inactive	inactive	inactive	inactive	inactive	inactive	inactive	inactive	inactive	inactive	inactive
Clc1nc(Cl)nc(Nc2ccccc2Cl)n1	inactive	inactive	–	inactive	inactive	inactive	–	inactive	inactive	inactive	inactive	inactive	inactive	inactive	inactive	inactive	inactive	inactive	–	–
N#CN	inactive	inactive	–	inactive	inactive	inactive	inactive	inactive	inactive	inactive	inactive	inactive	inactive	inactive	inactive	inactive	inactive	inactive	–	–
CCC(CC)(CNC(=O)CCCO)c1cccc(OC)c1	inactive	inactive	–	inactive	inactive	inactive	inactive	inactive	inactive	inactive	inactive	inactive	inactive	inactive	inactive	inactive	inactive	inactive	–	–
CS(=O)(=O)c1ccc(C(=O)C2C(=O)CCCC2=O)c(Cl)c1COCC(F)(F)F	inactive	–	inactive	inactive	inactive	inactive	inactive	inactive	–	inactive	inactive	inactive	inactive	inactive	inactive	inactive	inactive	inactive	–	–
COC(=O)c1ccccc1CS(=O)(=O)NC(=O)Nc1nc(OC)cc(OC)n1	–	inactive	inactive	inactive	inactive	inactive	inactive	inactive	–	inactive	inactive	inactive	inactive	inactive	inactive	inactive	inactive	inactive	inactive	inactive
Cc1cccc2sc3nncn3c12	inactive	–	inactive	inactive	inactive	–	–	inactive	–	inactive	inactive	inactive	inactive	inactive	inactive	inactive	inactive	inactive	inactive	inactive
CCCCOC(C)=O	inactive	–	inactive	inactive	inactive	–	–	inactive	–	inactive	inactive	inactive	inactive	inactive	inactive	inactive	inactive	inactive	inactive	inactive
C(COCC1CO1)OCC1CO1 (centres undefined)	–	inactive	inactive	inactive	inactive	–	–	–	–	inactive	inactive	inactive	inactive	inactive	inactive	inactive	inactive	inactive	inactive	inactive
C[C@H]1CCCC(=O)CCC/C=C/c2cc(O)cc(O)c2C(=O)O1	inactive	inactive	–	–	inactive	–	–	42.1 µM (active) and inactive	inactive	inactive	inactive	inactive	47.2 µM (active) and inactive	inactive	20.9 µM (active) and inactive	inactive	inactive	inactive	–	–
c1ccc2c(c1)CCNC2	inactive	–	inactive	inactive	inactive	inactive	inactive	inactive	inactive	inactive	inactive	inactive	inactive	inactive	inactive	inactive	inactive	inactive	–	–
COP(=O)(O)OC	inactive	–	inactive	inactive	inactive	–	–	inactive	inactive	inactive	inactive	inactive	inactive	inactive	inactive	inactive	inactive	inactive	inactive	inactive
CCN(CCO)CCO	inactive	inactive	–	inactive	inactive	inactive	inactive	inactive	inactive	inactive	inactive	inactive	inactive	inactive	inactive	inactive	inactive	inactive	–	–
